Measured values reported in paper PMC10812921, “Transcriptional Coactivator BOB1 (OBF1, OCA-B) Modulates the Specificity of DNA Recognition by the POU-Domain Factors OCT1 and OCT2 in a Monomeric Configuration”.

What was measured:
POU1 (OCT1 POU domain) = POU1 (OCT1 POU domain) (human, UniProt P14859 260-458); test: EMSA-SELEX-seq; no BOB1; 20 mM Tris-HCl pH 7.6, 140 mM NaCl, 10% glycerol, 0.5 mM EDTA, 0.05% Triton X-100, 0.1 mg/mL BSA, 0.1 mg/mL poly(dI-dC), 5 mM DTT, room temperature, 20 min; high values mean tight binding; settings: protein: recombinant; dsDNA, one strand shown
Summary of the method: (§1)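 Binding preference is the percentage of sequenced 8-mers matching a motif pattern. Tagged POU-domain proteins expressed in E. coli BL21 were purified under denaturing conditions and renatured. For binding, 30 ng protein met 300 ng of a PCR-amplified double-stranded random 35-nt library, with or without 28 ng coactivator protein, in 20 μL Tris–HCl pH 7.6 binding buffer for 20 min at RT. Complex bands were cut from native 6% PAGE, eluted and PCR-amplified over four rounds, then Illumina-sequenced.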

POU2 (OCT2 POU domain) = target: T1, POU2 (OCT2 POU domain) (human, UniProt P09086 175-386); test: as above; settings: protein: recombinant; dsDNA, one strand shown
T1 sequence: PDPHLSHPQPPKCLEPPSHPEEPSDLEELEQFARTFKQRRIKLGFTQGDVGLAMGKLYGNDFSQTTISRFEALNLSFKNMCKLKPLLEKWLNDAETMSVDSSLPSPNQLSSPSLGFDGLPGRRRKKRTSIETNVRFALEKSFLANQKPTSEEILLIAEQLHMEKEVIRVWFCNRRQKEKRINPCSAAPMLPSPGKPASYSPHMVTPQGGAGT
Summary of the method: as §1

[1] = target: POU1 (OCT1 POU domain);BOB1 (OBF1, OCA-B) (human;human, UniProt P14859;Q16633 260-458;1-256, |); test: EMSA-SELEX-seq; with BOB1 (ternary complex band); 20 mM Tris-HCl pH 7.6, 140 mM NaCl, 10% glycerol, 0.5 mM EDTA, 0.05% Triton X-100, 0.1 mg/mL BSA, 0.1 mg/mL poly(dI-dC), 5 mM DTT, room temperature, 20 min; high values mean tight binding; settings: protein: recombinant;recombinant; copies: 1;1; dsDNA, one strand shown
Summary of the method: as §1

[2] = target: T2, POU2 (OCT2 POU domain);BOB1 (OBF1, OCA-B) (human;human, UniProt P09086;Q16633 175-386;1-256, |); test: as above; settings: protein: recombinant;recombinant; copies: 1;1; dsDNA, one strand shown
T2 sequence 1: T1 sequence
T2 sequence 2: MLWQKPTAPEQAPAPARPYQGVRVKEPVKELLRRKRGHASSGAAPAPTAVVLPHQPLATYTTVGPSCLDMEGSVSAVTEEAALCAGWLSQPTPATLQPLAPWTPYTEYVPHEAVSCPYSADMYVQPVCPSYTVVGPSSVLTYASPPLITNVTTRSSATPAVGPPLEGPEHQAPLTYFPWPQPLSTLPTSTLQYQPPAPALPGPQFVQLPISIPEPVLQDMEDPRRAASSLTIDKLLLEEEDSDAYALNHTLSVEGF
Summary of the method: as §1

Sequence of POU1 (OCT1 POU domain) (P14859 260-458): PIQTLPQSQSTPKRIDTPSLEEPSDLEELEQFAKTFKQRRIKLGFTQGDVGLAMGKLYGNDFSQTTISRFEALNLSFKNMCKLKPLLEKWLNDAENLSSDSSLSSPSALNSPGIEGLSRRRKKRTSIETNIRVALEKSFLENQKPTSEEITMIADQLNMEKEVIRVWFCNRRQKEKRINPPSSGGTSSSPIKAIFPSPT

Sequence: AGGAGAAG
- binding signal (POU1 (OCT1 POU domain)): 0.045 % of ANNNNAAN 8-mers
- binding signal (POU2 (OCT2 POU domain)): 0.0472 % of ANNNNAAN 8-mers
- binding signal [1]: 0.0507 % of ANNNNAAN 8-mers
- binding signal [2]: 0.0438 % of ANNNNAAN 8-mers

Sequence: ATAGAAAC
- binding signal (POU1 (OCT1 POU domain)): 0.0328 % of ANNNNAAN 8-mers
- binding signal (POU2 (OCT2 POU domain)): 0.0455 % of ANNNNAAN 8-mers
- binding signal [1]: 0.0339 % of ANNNNAAN 8-mers
- binding signal [2]: 0.0355 % of ANNNNAAN 8-mers

Sequence: ACAACAAA
- binding signal (POU1 (OCT1 POU domain)): 0.0301 % of ANNNNAAN 8-mers
- binding signal (POU2 (OCT2 POU domain)): 0.0265 % of ANNNNAAN 8-mers
- binding signal [1]: 0.0371 % of ANNNNAAN 8-mers
- binding signal [2]: 0.0248 % of ANNNNAAN 8-mers

Sequence: ATGAGAAG
- binding signal (POU1 (OCT1 POU domain)): 0.0709 % of ANNNNAAN 8-mers
- binding signal (POU2 (OCT2 POU domain)): 0.088 % of ANNNNAAN 8-mers
- binding signal [1]: 0.0652 % of ANNNNAAN 8-mers
- binding signal [2]: 0.0553 % of ANNNNAAN 8-mers

Sequence: ATGCCAAA
- binding signal (POU1 (OCT1 POU domain)): 0.0458 % of ANNNNAAN 8-mers
- binding signal (POU2 (OCT2 POU domain)): 0.0501 % of ANNNNAAN 8-mers
- binding signal [1]: 0.0464 % of ANNNNAAN 8-mers
- binding signal [2]: 0.0438 % of ANNNNAAN 8-mers

Sequence: ACGAAAAA
- binding signal (POU1 (OCT1 POU domain)): 0.0431 % of ANNNNAAN 8-mers
- binding signal (POU2 (OCT2 POU domain)): 0.0409 % of ANNNNAAN 8-mers
- binding signal [1]: 0.0578 % of ANNNNAAN 8-mers
- binding signal [2]: 0.0355 % of ANNNNAAN 8-mers

Sequence: AAGACAAT
- binding signal (POU1 (OCT1 POU domain)): 0.0477 % of ANNNNAAN 8-mers
- binding signal (POU2 (OCT2 POU domain)): 0.0478 % of ANNNNAAN 8-mers
- binding signal [1]: 0.0382 % of ANNNNAAN 8-mers
- binding signal [2]: 0.0405 % of ANNNNAAN 8-mers

Sequence: ATGAGAAA
- binding signal (POU1 (OCT1 POU domain)): 0.0755 % of ANNNNAAN 8-mers
- binding signal (POU2 (OCT2 POU domain)): 0.0765 % of ANNNNAAN 8-mers
- binding signal [1]: 0.0738 % of ANNNNAAN 8-mers
- binding signal [2]: 0.0792 % of ANNNNAAN 8-mers

Sequence: ATAAGAAC
- binding signal (POU1 (OCT1 POU domain)): 0.0362 % of ANNNNAAN 8-mers
- binding signal (POU2 (OCT2 POU domain)): 0.0518 % of ANNNNAAN 8-mers
- binding signal [1]: 0.0332 % of ANNNNAAN 8-mers
- binding signal [2]: 0.0438 % of ANNNNAAN 8-mers

Sequence: AGGGGAAT
- binding signal (POU1 (OCT1 POU domain)): 0.11 % of ANNNNAAN 8-mers
- binding signal (POU2 (OCT2 POU domain)): 0.121 % of ANNNNAAN 8-mers
- binding signal [1]: 0.089 % of ANNNNAAN 8-mers
- binding signal [2]: 0.11 % of ANNNNAAN 8-mers

Sequence: AGGTGAAT
- binding signal (POU1 (OCT1 POU domain)): 0.108 % of ANNNNAAN 8-mers
- binding signal (POU2 (OCT2 POU domain)): 0.119 % of ANNNNAAN 8-mers
- binding signal [1]: 0.071 % of ANNNNAAN 8-mers
- binding signal [2]: 0.102 % of ANNNNAAN 8-mers

Sequence: ATATTAAC
- binding signal (POU1 (OCT1 POU domain)): 0.151 % of ANNNNAAN 8-mers
- binding signal (POU2 (OCT2 POU domain)): 0.189 % of ANNNNAAN 8-mers
- binding signal [1]: 0.0667 % of ANNNNAAN 8-mers
- binding signal [2]: 0.0751 % of ANNNNAAN 8-mers

Sequence: ACCTGAAG
- binding signal (POU1 (OCT1 POU domain)): 0.0137 % of ANNNNAAN 8-mers
- binding signal (POU2 (OCT2 POU domain)): 0.0161 % of ANNNNAAN 8-mers
- binding signal [1]: 0.0164 % of ANNNNAAN 8-mers
- binding signal [2]: 0.0206 % of ANNNNAAN 8-mers

Sequence: AAATGAAC
- binding signal (POU1 (OCT1 POU domain)): 0.115 % of ANNNNAAN 8-mers
- binding signal (POU2 (OCT2 POU domain)): 0.102 % of ANNNNAAN 8-mers
- binding signal [1]: 0.11 % of ANNNNAAN 8-mers
- binding signal [2]: 0.141 % of ANNNNAAN 8-mers

Sequence: AAGTTAAC
- binding signal (POU1 (OCT1 POU domain)): 0.0347 % of ANNNNAAN 8-mers
- binding signal (POU2 (OCT2 POU domain)): 0.038 % of ANNNNAAN 8-mers
- binding signal [1]: 0.0355 % of ANNNNAAN 8-mers
- binding signal [2]: 0.0355 % of ANNNNAAN 8-mers

Sequence: ACTCGAAC
- binding signal (POU1 (OCT1 POU domain)): 0.016 % of ANNNNAAN 8-mers
- binding signal (POU2 (OCT2 POU domain)): 0.0184 % of ANNNNAAN 8-mers
- binding signal [1]: 0.0113 % of ANNNNAAN 8-mers
- binding signal [2]: 0.0198 % of ANNNNAAN 8-mers

Sequence: AAGCTAAG
- binding signal (POU1 (OCT1 POU domain)): 0.0248 % of ANNNNAAN 8-mers
- binding signal (POU2 (OCT2 POU domain)): 0.0322 % of ANNNNAAN 8-mers
- binding signal [1]: 0.0187 % of ANNNNAAN 8-mers
- binding signal [2]: 0.0272 % of ANNNNAAN 8-mers

Sequence: ACTTTAAT
- binding signal (POU1 (OCT1 POU domain)): 0.0824 % of ANNNNAAN 8-mers
- binding signal (POU2 (OCT2 POU domain)): 0.103 % of ANNNNAAN 8-mers
- binding signal [1]: 0.0558 % of ANNNNAAN 8-mers
- binding signal [2]: 0.066 % of ANNNNAAN 8-mers

Sequence: AAACAAAG
- binding signal (POU1 (OCT1 POU domain)): 0.114 % of ANNNNAAN 8-mers
- binding signal (POU2 (OCT2 POU domain)): 0.0742 % of ANNNNAAN 8-mers
- binding signal [1]: 0.165 % of ANNNNAAN 8-mers
- binding signal [2]: 0.0892 % of ANNNNAAN 8-mers

Sequence: AGCCAAAC
- binding signal (POU1 (OCT1 POU domain)): 0.0194 % of ANNNNAAN 8-mers
- binding signal (POU2 (OCT2 POU domain)): 0.0196 % of ANNNNAAN 8-mers
- binding signal [1]: 0.0261 % of ANNNNAAN 8-mers
- binding signal [2]: 0.0182 % of ANNNNAAN 8-mers

Sequence: ACCGCAAT
- binding signal (POU1 (OCT1 POU domain)): 0.0164 % of ANNNNAAN 8-mers
- binding signal (POU2 (OCT2 POU domain)): 0.019 % of ANNNNAAN 8-mers
- binding signal [1]: 0.0199 % of ANNNNAAN 8-mers
- binding signal [2]: 0.0264 % of ANNNNAAN 8-mers

Sequence: AACTTAAA
- binding signal (POU1 (OCT1 POU domain)): 0.0526 % of ANNNNAAN 8-mers
- binding signal (POU2 (OCT2 POU domain)): 0.0501 % of ANNNNAAN 8-mers
- binding signal [1]: 0.046 % of ANNNNAAN 8-mers
- binding signal [2]: 0.038 % of ANNNNAAN 8-mers

Sequence: ATATGAAG
- binding signal (POU1 (OCT1 POU domain)): 0.0545 % of ANNNNAAN 8-mers
- binding signal (POU2 (OCT2 POU domain)): 0.0823 % of ANNNNAAN 8-mers
- binding signal [1]: 0.0691 % of ANNNNAAN 8-mers
- binding signal [2]: 0.0735 % of ANNNNAAN 8-mers

Sequence: AGATAAAC
- binding signal (POU1 (OCT1 POU domain)): 0.04 % of ANNNNAAN 8-mers
- binding signal (POU2 (OCT2 POU domain)): 0.0506 % of ANNNNAAN 8-mers
- binding signal [1]: 0.0519 % of ANNNNAAN 8-mers
- binding signal [2]: 0.0487 % of ANNNNAAN 8-mers

Sequence: AATCGAAT
- binding signal (POU1 (OCT1 POU domain)): 0.087 % of ANNNNAAN 8-mers
- binding signal (POU2 (OCT2 POU domain)): 0.0926 % of ANNNNAAN 8-mers
- binding signal [1]: 0.078 % of ANNNNAAN 8-mers
- binding signal [2]: 0.0916 % of ANNNNAAN 8-mers

Sequence: AGACTAAC
- binding signal (POU1 (OCT1 POU domain)): 0.0153 % of ANNNNAAN 8-mers
- binding signal (POU2 (OCT2 POU domain)): 0.0207 % of ANNNNAAN 8-mers
- binding signal [1]: 0.0156 % of ANNNNAAN 8-mers
- binding signal [2]: 0.0198 % of ANNNNAAN 8-mers

Sequence: AAAAGAAC
- binding signal (POU1 (OCT1 POU domain)): 0.0351 % of ANNNNAAN 8-mers
- binding signal (POU2 (OCT2 POU domain)): 0.0443 % of ANNNNAAN 8-mers
- binding signal [1]: 0.0468 % of ANNNNAAN 8-mers
- binding signal [2]: 0.0338 % of ANNNNAAN 8-mers

Sequence: ACCTTAAC
- binding signal (POU1 (OCT1 POU domain)): 0.0118 % of ANNNNAAN 8-mers
- binding signal (POU2 (OCT2 POU domain)): 0.0173 % of ANNNNAAN 8-mers
- binding signal [1]: 0.0152 % of ANNNNAAN 8-mers
- binding signal [2]: 0.0149 % of ANNNNAAN 8-mers

Sequence: AGGACAAA
- binding signal (POU1 (OCT1 POU domain)): 0.045 % of ANNNNAAN 8-mers
- binding signal (POU2 (OCT2 POU domain)): 0.046 % of ANNNNAAN 8-mers
- binding signal [1]: 0.0453 % of ANNNNAAN 8-mers
- binding signal [2]: 0.0371 % of ANNNNAAN 8-mers

Sequence: ATATGAAT
- binding signal (POU1 (OCT1 POU domain)): 0.243 % of ANNNNAAN 8-mers
- binding signal (POU2 (OCT2 POU domain)): 0.316 % of ANNNNAAN 8-mers
- binding signal [1]: 0.122 % of ANNNNAAN 8-mers
- binding signal [2]: 0.141 % of ANNNNAAN 8-mers
